# Measurements as given in PubChem BioAssay (NCI).
# Several values for one entry are separate records, joined by “and”; a condition that tells them apart may be missing. Equal entries are not always repeated. Compounds without any hit were thinned out: in the full panel of roughly 83,000, 20% have a hit.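 Single-dose data. Exposure time 48 hours. Values below 10 considered active.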 Activity calls are given as the source filed them.
# System: HL-60(TB) leukemia
# Assay: NCI-60 one-dose screen, 48 h (100 = growth as untreated, 0 = no growth, -100 = all killed)
# Details: 10 µM unless noted
row,SMILES,growth
1,CC(C)(C)N1CCC1CN (stereo not given),125% (inactive)
2,Cc1c(C(=O)OC(=NC2CCCCC2)NC2CCCCC2)sc2c1c(=O)nc1c(C#N)n[nH]n12,124% (inactive)
3,O=C1C(Cl)=C(Nc2ccccn2)C(=O)c2ccccc21,72.9% (inactive)
4,OC(CC(c1ccccc1)c1cccc2ccccc12)(c1ccccc1)c1ccccc1 (stereo not given),99.1% (inactive) and 101% (inactive)
5,COc1ccc2nc3cc(Cl)ccc3c(NCCCNC(C)=O)c2c1,57.7% (inactive)
6,O=C(Nc1ccc(F)cc1F)c1cc(F)ccc1O,-25.4% (active)
7,O=C(CCl)N1CCCc2ccccc21,93.3% (inactive)
8,Cc1n(Cc2ccc3ccccc3n2)cc[n+]1Cc1ccc2ccccc2c1,-32.9% (active)
9,ON1CCCC1,82.3% (inactive)
10,Nc1cc(N)c2cccnc2c1O,59.6% (inactive)
11,O=C(CN1CCCCC1)Sc1nnc2sc3ccccc3n12,98.6% (inactive)
12,COC(=O)/C=C1\S/C(=N\NS(=O)(=O)c2ccc(C)cc2)N(c2ccccc2)C1=O,105% (inactive)
13,CC(=O)c1nc(Nc2ccc(C)cc2)sc1C,101% (inactive)
14,Cc1ccc(NC2=CC(=O)C(=O)c3ccccc32)c(C)c1,38% (inactive)
15,C=CCc1c(O)c(C(=O)/C=C/c2ccc(Cl)cc2)c(OC)c2ccoc12,25.4% (inactive)
16,CCn1c2ccccc2c2cc(NC(=O)Nc3ccc([N+](=O)[O-])cc3C)ccc21,18.7% (inactive)
17,CC(=O)Nc1ccc(C(=O)/C=C/c2ccc(N(C)C)cc2)cc1,104% (inactive)
18,N#Cc1ccc(OCc2nc(N)nc(N)c2-c2ccc(Cl)c(Cl)c2)cc1,21.7% (inactive)
19,COc1cc(C(=O)N/N=C/c2cccc([N+](=O)[O-])c2)cc(OC)c1OC,41.3% (inactive)
20,Cc1cc2c(F)c(Oc3ncnn4cc(OC[C@@H](C)OC(=O)[C@H](C)N)c(C)c34)ccc2[nH]1,12.6% (inactive)

row,SMILES,growth
1,COc1ccc(-c2nc(N)ncc2Oc2ccccc2OC)c(O)c1,-21.8% (active)
2,COc1nc2ccccc2s1,94.5% (inactive)
3,COc1ccc2c(c1)C(=O)/C(=C/c1ccc([N+](=O)[O-])o1)O2,-42.3% (active)
4,COc1ccc2c(c1)c1nc3cc(C)c(C)cc3nc1n2CCN(C)C,-26.4% (active)
5,CCCOc1cc2ccccc2cc1C(=O)Nc1nc(NC)c2c(ccc3nccc32)[nH]1,-55.2% (active)
6,Cc1cc(NC(=O)NC(=O)c2ccccc2N(C)C)ccc1Oc1ncc(Br)cn1,-13.6% (active) and 20.7% (inactive)
7,Cc1ccc(-c2cc(O)c(-c3ccc(C)cc3C)cc2O)c(C)c1,21.2% (inactive)
8,O=C(O)C(Cc1ccc(OS(=O)(=O)Cc2ccccc2)cc1)NS(=O)(=O)Cc1ccccc1 (stereo not given),109% (inactive) and 82.6% (inactive)
9,CCN1CCN(c2cc(C)nc(N(CCCNc3ccnc4cc(Cl)ccc34)Cc3cccs3)n2)CC1,-50.3% (active)
10,NC(N)=NC1CCCCC1,94.4% (inactive)
11,C=CCn1c(SCC(=O)Nc2ccc(C(=O)/C=C/c3cc(OC)c(OC)c(OC)c3)cc2)nnc1-c1ccccc1,71.8% (inactive)
12,COc1ccc(/C=C/C(=O)Nc2ncnc3nc[nH]c23)cc1,78.8% (inactive)
13,O=C(CN1CCN(c2cc3c(cc2F)c(=O)c(C(=O)O)cn3C2CC2)CC1)Nc1ccc(Cl)cc1,89.5% (inactive) and 98.4% (inactive)
14,CC(C)N(Cc1ccccc1)c1c(S)ssc1=S,-23.3% (active)
15,CC(C(=O)O)n1cc(C#N)c(=O)[nH]c1=O (stereo not given),104% (inactive) and 90.4% (inactive)
16,O=C1NC(c2ccc(F)cc2)N=C2C(c3ccccc3)=NOC12 (stereo not given),101% (inactive)
17,CN(O)c1nc(N(C)O)nc(N2CCOCC2)n1,21.5% (inactive)
18,COc1ccc(C(=O)COC(=O)[C@H](C[Se][Se]C[C@H](NC(=O)c2ccc(Br)cc2F)C(=O)OCC(=O)c2ccc(OC)cc2)NC(=O)c2ccc(Br)cc2F)cc1,2.8% (active)
19,CCCCN(CCCC)CCCOC(=O)c1ccc(N)cc1,76.4% (inactive)
20,CC[N+](CC)(CC(=O)Nc1c(C)cccc1C)Cc1ccccc1,79.6% (inactive) and 94.7% (inactive)
